Among the data in PubChem BioAssay AID651725 (National Center for Advancing Translational Sciences (NCATS), 2012) are activity change values, retold here.

The campaign covered roughly 360,000 compounds. About 2,000 (0.56%) were called active. About 2% were inconclusive and are not listed. The full list was thinned out, with actives kept by preference. Unmarked numbers belong to inactive results. Cut-off read from the data, not from the text of the source: active = activity change below about -65%; inconclusive = mostly about -30% to -63%; inactive = weaker than that.
% is set by controls: 0 for no effect and ±100 for the full control effect.

This experiment deals with Homeobox protein SIX1 (Homo sapiens) + Protein phosphatase EYA2 (Homo sapiens) (UniProt Q15475+O00167). The experiment is described as follows: qHTS Assay for Inhibitors of the Six1/Eya2 Interaction. The following applies: AlphaScreen GST-Six1/His-Eya2 binding, biochemical; active compounds read low. The text has this: Its expression is low or undetectable in normal adult breast tissue but the gene is over-expressed in 50% of primary breast tumors and 90% of metastatic lesions. […] Similar to Six1, Eya2 is also not expressed in most normal adult tissues, but is reexpressed in cancers. The Six1-Eya interaction is essential for proliferation during embryonic development, and both Six1 and Eya2 have been independently implicated in the same types of cancer. Because Six1 and Eya2 are embryonic genes with little expression in adult tissues, inhibitors of their expression/activity are likely to have limited side effects. Our goal is to identify inhibitors of the Six1/Eya interaction for potential cancer therapy. To this end, we have developed a homogenous AlphaScreen assay targeting the Six1/Eya interaction. We performed a large scale HTS of the Molecular Libraries Small Molecule Repository (MLSMR) to identify inhibitors of the Six1/Eya interaction as potential anti-cancer therapeutics. Compounds identified can also be used as chemical probes to better understand the biological functions of Six1 and Eya. NIH Chemical Genomics Center [NCGC] NIH Molecular Libraries Probe Centers Network [MLPCN] MLPCN Grant: DA033147 Assay Submitter (PI): Rui Zhao, University of Colorado Denver
Sequence of Homeobox protein SIX1 (Homo sapiens) + Protein phosphatase EYA2 (Homo sapiens) (O00167 whole entry, looked up): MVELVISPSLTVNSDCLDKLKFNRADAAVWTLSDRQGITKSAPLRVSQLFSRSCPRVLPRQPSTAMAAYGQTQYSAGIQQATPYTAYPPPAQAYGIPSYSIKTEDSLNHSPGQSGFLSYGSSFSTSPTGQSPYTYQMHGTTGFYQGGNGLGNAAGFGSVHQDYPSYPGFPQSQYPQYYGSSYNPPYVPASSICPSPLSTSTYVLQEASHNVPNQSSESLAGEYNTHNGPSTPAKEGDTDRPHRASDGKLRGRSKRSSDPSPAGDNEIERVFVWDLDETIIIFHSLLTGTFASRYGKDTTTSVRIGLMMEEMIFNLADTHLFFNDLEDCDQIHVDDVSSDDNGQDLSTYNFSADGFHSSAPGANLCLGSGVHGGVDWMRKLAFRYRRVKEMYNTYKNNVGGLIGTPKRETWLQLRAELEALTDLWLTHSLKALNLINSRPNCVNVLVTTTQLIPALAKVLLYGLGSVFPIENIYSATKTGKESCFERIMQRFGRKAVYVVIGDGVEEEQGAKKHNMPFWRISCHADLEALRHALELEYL
Sequence of Homeobox protein SIX1 (Homo sapiens) + Protein phosphatase EYA2 (Homo sapiens) (Q15475 whole entry, looked up): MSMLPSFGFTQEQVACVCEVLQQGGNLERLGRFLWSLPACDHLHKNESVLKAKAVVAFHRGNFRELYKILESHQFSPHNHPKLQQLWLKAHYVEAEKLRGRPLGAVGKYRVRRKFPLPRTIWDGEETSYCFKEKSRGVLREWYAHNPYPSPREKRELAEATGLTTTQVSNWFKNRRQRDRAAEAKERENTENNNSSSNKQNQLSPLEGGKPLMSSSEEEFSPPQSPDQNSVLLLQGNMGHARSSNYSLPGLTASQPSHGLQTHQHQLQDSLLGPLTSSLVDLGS
The first step of the 5 uL AlphaScreen assay is to dispense assay buffer (50 mM Tris, pH 8.0, 300 mM NaCl, 0.05% BSA, 0.02% Tween 20, 1 mM TCEP) into a Greiner 1536 white solid bottom microtiter plate (789175-F). Five microliters is added to Column 1, 4 uL is added to Column 2 and 3 uL is added to Columns 3 through 48. A 5X protein solution (250 nM GST-Six1 protein + 500 nM His-tagged Eya2 protein) is mixed and 1 uL is dispensed to Columns 3-48. Using a 1536 pintool, 23 nL of compound is transferred to the assay plate. A solution of 5X AlphaScreen beads is mixed (50 ug/mL Glutathione linked donor beads + Nickel chelated acceptor beads) and 1 uL is dispensed to Columns 2-48. The assay plate is incubated for one hour, with a lid, at 37 deg C in the dark. The plate is read using a Perkin Elmer Envision using an AlphaScreen protocol.
With `Cc1cccc(-n2c(O)c(/C=N/N3CCOCC3)c(=O)[nH]c2=S)c1`, the activity change was -2.01%.
To `O=C(N/N=C/c1c(O)n(C2CC2)c(=S)[nH]c1=O)c1ccccc1` belongs -88.6% (active); to `O=C(NCC(c1cccnc1)N1CCN(c2ccccc2)CC1)Oc1ccccc1` (stereo not given), -4.91%; to `CCOC(=O)[C@]12Cc3ccccc3[C@H]1N(C1CCCCC1)C(=O)c1cc(OC)ccc12`, -3.21%.
To `CCCCC(=O)N/N=C/c1c(O)n(CCC2=CCCCC2)c(=O)[nH]c1=O` belongs -75.4% (active); to `CCC(=O)CC(c1ccc([N+](=O)[O-])cc1)c1c(O)c2ccccc2oc1=O` (stereo not given), 0.567%.
As to `O=c1[nH]c2ccccc2n1C1CCN(C(c2ccccc2)c2nnnn2Cc2ccccc2)CC1` (stereo not given), the activity change was -20.3%.
As for `COc1ccc(-n2nnnc2C(c2cccc3ccccc23)N2CCC(n3c(=O)[nH]c4ccccc43)CC2)cc1` (stereo not given), the activity change was -11.3%.
As to `CC/C(=N\NC(=O)c1ccccc1O)c1c(O)n(Cc2ccccc2)c(=O)[nH]c1=O`, the activity change is -9.73%.
To `COc1ccc(CCn2c(O)c(C=NC3CC3)c(=O)[nH]c2=O)cc1OC` belongs -3.07%.
Under `CC[C@H]1CC2CN3CCc4c([nH]c5ccccc45)C(C(=O)OC)(C2)C13` (stereo not given in full) stands -23.8%; under `CC(C)c1ccc(-n2c(O)c(/C=N/N3CCOCC3)c(=O)[nH]c2=S)cc1`, 5.13%.
Under `O=C(N/N=C/c1c(O)n(C2CC2)c(=S)[nH]c1=O)c1ccccc1Cl` stands -80.8% (active); under `CC(C)c1ccc(OCC(=O)N2CCN(C)CC2)c(Br)c1`, -2.15%; under `CCOC(=O)[C@]12Cc3cc(OC)ccc3[C@H]1N(C(C)C)C(=O)c1ccccc12`, -2.51%.
For `COC(=O)C[C@H]1CC[C@H]2NC[C@@H](O)COC[C@@H]2O1`, the activity change was 4.76%.
Under `O=c1[nH]c(=S)n(C2CC2)c(O)c1/C=N/N1CCOCC1` stands -0.819%; under `CCc1nnc(NS(=O)(=O)c2ccc(N=Cc3c(O)n(-c4ccccc4)c(=O)[nH]c3=O)cc2)s1`, 1.54%.
On to `O=C1NCN(c2ccccc2)C12CCN(C(c1cccs1)c1nnnn1C1CCCCC1)CC2` (stereo not given), for which the activity change was -13.5%.
To `CC12CN3CC(C)(CN(C1)C3c1cccs1)C2` (stereo not given) belongs -7.54%; to `CC1(C)Cc2c(C#N)c(N3CCNCC3)nc(-c3ccco3)c2CS1`, -3.88%.
Under `O=c1[nH]c(=O)n(CCc2ccc(F)cc2)c(O)c1/C=N/N1CCCCC1` stands 5.39%.
Regarding `CCC(C)n1c(O)c(/C=N/Nc2nc3c(c(=O)n(C)c(=O)n3C)n2C)c(=O)[nH]c1=S` (stereo not given), the activity change was -86.1% (active).
Consider `O=c1[nH]c(=O)n(Cc2ccccc2)c(O)c1/C=N/Nc1c(F)c(F)c(F)c(F)c1F`, for which the activity change was 1%.
Consider `CCCCC(=O)N/N=C/c1c(O)n(-c2ccccc2)c(=O)[nH]c1=O`, for which the activity change is -83.5% (active).
Under `O=C(N/N=C/c1c(O)n(Cc2ccccc2)c(=O)[nH]c1=O)c1ccccc1` stands -70.8% (active); under `COc1ccccc1-n1c(O)c(C=NC2CC2)c(=O)[nH]c1=O`, 0.906%; under `CCCCC(=O)N/N=C/c1c(O)n(CC)c(=S)n(CC)c1=O`, -9.7%.
To `C[C@]12CCC3C(CC[C@H]4[C@H](O)[C@H](O)CC[C@]34C)C1CC[C@@H]2O` (stereo not given in full) belongs 0%; to `COP(=O)(NS(=O)(=O)c1ccccc1)OC`, 12.4%.
